hDAT+cocaine – modulates human dopamine transporter uptake under cocaine. Q01959. LLC-PK1 hDAT cells, [14C]-dopamine uptake with cocaine IC80; actives deviate in either direction. B-score at 10 µM. actives 1.3% (n = 110,000). AID 449768;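 active means Z score or B-score, a plate-position-corrected score, falls beyond the plate's 99.7% confidence bounds, in either direction; inactive means both scores lie inside the 99.7% bounds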;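 further: scored against the spread of the other compound wells on the same plate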
D1 allo mod – allosteric modulators of human D1 dopamine receptor. AID 641. HEK293 D1, CRE-luciferase, dopamine EC30 potentiation; actives deviate in either direction. B-score at 10 µM. actives 5.9% (n = 58,000);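 active means luminescence count or its row- and column-corrected plate score outside the 99.7% band of the plate's sample wells, on either side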
CYP2C19 activ – increases human CYP2C19 enzyme activity | activation factor at 5 µM | 96,000 tested, under 10 active | P33261 | recombinant CYP2C19, luciferin-H EGE luminescence; stronger effect = higher value; 0 = fully inhibited enzyme, 1 = untreated enzyme;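 active means activation factor of at least 2 at 5 µM in the primary screen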;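 further: 0 = wells with 2.5 mM tranylcypromine and 1 = vehicle-only wells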
Target sequence (P33261 whole entry, looked up): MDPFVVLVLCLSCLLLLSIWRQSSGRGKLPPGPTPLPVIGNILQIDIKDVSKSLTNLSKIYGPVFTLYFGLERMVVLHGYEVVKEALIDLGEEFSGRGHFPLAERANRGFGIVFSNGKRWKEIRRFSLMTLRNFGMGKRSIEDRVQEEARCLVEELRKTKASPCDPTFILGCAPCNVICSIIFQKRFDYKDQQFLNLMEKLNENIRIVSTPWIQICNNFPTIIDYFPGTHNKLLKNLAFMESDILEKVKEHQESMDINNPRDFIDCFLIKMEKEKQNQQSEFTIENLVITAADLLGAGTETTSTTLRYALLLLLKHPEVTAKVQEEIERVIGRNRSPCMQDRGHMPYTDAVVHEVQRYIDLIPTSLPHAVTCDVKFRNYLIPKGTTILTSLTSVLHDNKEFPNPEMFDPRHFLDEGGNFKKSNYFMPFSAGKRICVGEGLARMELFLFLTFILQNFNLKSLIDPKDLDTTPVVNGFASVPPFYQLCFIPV
CYP2C9 inh – inhibitors of human CYP2C9. P11712. CYP2C9 Supersomes, luciferin-H conversion, luminescence. inhibition, % at 5 µM. actives 20% (n = 96,000). AID 777;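 active means blocking of liver enzyme CYP2C9 beyond about 50% at 5 µM, limit read from the data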
CYP2C19 inhib – blocks human cytochrome P450 2C19; P33261; CYP2C19 Supersomes, luciferin-H EGE luminescence, 30 min; actives 21% (n = 96,000); inhibition, % at 5 µM;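 active means CYP2C19 inhibition above a set limit at 5 µM in the primary screen, cut at about 50% in these data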;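 further: plate controls were negative control wells for no effect and 2.5 mM tranylcypromine positive control for full effect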
CYP2C9 activ – increases human cytochrome P450 2C9 activity. activation factor at 5 µM. P11712. actives 1.4% (n = 96,000). recombinant CYP2C9, luciferin-H conversion, luminescence; stronger effect = higher value; factor 1 = untreated enzyme, 0 = blocked;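 active means activation factor of 2 or more for CYP2C9 at a 5 µM dose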;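 further: 0 = sulfaphenazole-blocked wells and 1 = vehicle-only wells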
Starred values were filed as active, the others as inactive; . = no result shown. Sampled rows, rich in hits. Any-hit rate of the full collection: about 28%.

SMILES	hDAT+cocaine	D1 allo mod	CYP2C19 activ	CYP2C9 inh	CYP2C19 inhib	CYP2C9 activ
O=S(=O)(c1ccccc1)N1CCN(S(=O)(=O)c2ccccc2)C1	0.77	0.2	0.1	67*	94*	0.3
Cc1ccccc1NS(=O)(=O)c1cc(C(=O)N2CCCC2)ccc1C	-0.014	0.087	0.8	35	20	0.6
CCCc1ccc(OCC(O)CN2CCN(c3ccccc3)CC2)cc1 (stereo not given)	1.3	.	0.3	38	73*	0.6
CCOc1ccccc1NC(=O)CC(O)(C(F)(F)F)C(F)(F)F	-0.97	.	.	.	.	.
C=CCn1c(O)c(C(CC)=Nc2ccccc2NC(=O)CC)c(=O)[nH]c1=O	-0.17	-0.12	0.3	60*	72*	0.4
O=C(O)c1cccc(CSc2nnc(COc3ccccc3)o2)c1	-0.12	-0.41	0.9	4	9	1
CC(Sc1nc(NCc2ccccc2)nc(N(C)C)n1)C(=O)Nc1ccccc1 (stereo not given)	-0.63	.	0.4	81*	58*	0.2
COc1ccc(C(=O)N2CCC(n3c(C)nc4cc(F)ccc43)CC2)cc1OC	2.8*	1.3	0.9	38	9	0.6
Cc1ccc(S(=O)(=O)N2CCOCC2)cc1C(=O)NCc1cn2ccsc2n1	0.02	-0.92	1	-2	-2	1
Fc1ccc(-c2ccnc3nc(N4CCOCC4)nn23)cc1	-1.3	.	0.8	-3	18	1
O=C(OCc1ccc(F)cc1Cl)c1ccccn1	-0.66	1	0.2	17	80*	0.8
COc1ccc(CCN2C(=NC(=O)CCC(=O)O)SC3CS(=O)(=O)CC32)cc1 (stereo not given)	0.0033	.	1	8	1	0.9
Cc1ccc(CSc2nnc(-c3ccc4c(c3)OCO4)o2)cc1	-0.23	.	0.9	15	13	0.8
O=C(NCC1CCCO1)c1ccc2c(c1)OCO2 (stereo not given)	1.4	.	0.7	5	26	0.9
COC(=O)c1c(NC(=O)CN2CCN(C(=O)c3ccco3)CC2)c2cc(C)ccc2n1C	0.15	-2.8*	0.7	31	33	0.7
COC(=O)c1ccccc1NC(=O)CN1CCC(n2nnc3cc(C(F)(F)F)ccc32)CC1	.	.	0.3	82*	70*	0.2
CC(C)Oc1ccc(C2c3c(oc4ccccc4c3=O)C(=O)N2CCCN2CCOCC2)cc1 (stereo not given)	-0.27	-0.37	0.5	51*	49	0.5
O=C1/C(=C/c2cccc(F)c2)CSc2sccc21	-0.79	.	0.7	54*	26	0.5
CC(O)c1nc2ccccc2n1C/C=C/c1ccccc1 (stereo not given)	-0.37	-0.21	0	55*	98*	0.5
O=C(c1cc(-c2cccs2)on1)N1CCCc2ccccc21	-0.16	0.11	0.1	26	93*	0.7
COc1ccccc1NC(=O)CSc1nnc(CNC(=O)COc2ccc(Cl)cc2)o1	-0.71	0.35	0.4	-122	59*	2.2*
O=C(Nc1ccn(Cc2c(F)c(F)cc(F)c2F)n1)c1ccc(COc2cc(Cl)ccc2Cl)o1	-0.48	.	0.9	19	13	0.8
COCCN(CCOC)C(=O)c1c[nH]c2ccc(S(=O)(=O)N(C)c3ccc(F)cc3)cc2c1=O	-1.6	-1.7	1.1	18	-6	0.8
Cc1ccc(C(=O)C2=C(O)C(=O)N(CCCN(C)C)C23C(=O)N(C)c2ccccc23)o1 (stereo not given)	-0.87	-1	0.9	-8	9	1.1
CCOC(=O)N1CCN(S(=O)(=O)c2cc(OCC(N)=O)c(C)cc2Cl)CC1	0.56	-0.2	0.5	7	48	0.9
SMILES	hDAT+cocaine	D1 allo mod	CYP2C19 activ	CYP2C9 inh	CYP2C19 inhib	CYP2C9 activ
O=C(NCc1cccs1)C1CCN(S(=O)(=O)c2cccc3cccnc23)CC1	0.64	1.5	0.5	-77	54*	1.8
CSCCC(NC(=O)c1occc1C)C(=O)O (stereo not given)	0.55	-0.099	1.2	-24	-20	1.2
CCCCC1=CC2=C(c3ccco3)C(=O)C(C)(OC(=O)c3ccc(OC)cc3)C(=O)C2=CN1C1CCCC1 (stereo not given)	-1.2	.	.	.	.	.
CC(C)c1nc(NCCN2CCOCC2)c(C#N)c2c1COC(C)(C)C2	0.73	.	0.9	45	15	0.5
CCCC(=O)N1CCN(c2ccc(C(=O)c3ccc(OC)c(Br)c3)cc2F)CC1	.	-0.73	0.6	26	43	0.7
Cc1ccc(-c2nnn(CC(=O)N(Cc3ccco3)C(C(=O)NC3CCCC3)c3cccs3)n2)o1 (stereo not given)	0.79	.	.	.	.	.
Cc1ccccc1-n1nnnc1SCc1ncc(-c2ccccc2)o1	.	2.6	0.7	82*	31	0.2
CC(=O)Nc1cccc(NC(=O)c2c(-c3c(Cl)cccc3Cl)noc2C)c1	-0.84	.	0.2	87*	82*	0.1
CCN(C(=O)CSc1nc2nc(C)cc(C)n2n1)c1ccccc1	-0.095	-0.016	0.9	36	8	0.6
CCOC(=O)c1noc(C)c1C(=O)Nc1cccc(F)c1	0.76	.	0.6	5	42	1
COCc1nnc(NS(=O)(=O)c2ccc([N+](=O)[O-])cc2)s1	0.54	.	1.2	82*	-20	0.2
Cc1cc(C(=O)O)c(CSCc2cc(C(=O)O)oc2C)o1	-0.6	.	0.8	-75	22	1.7
COc1cc(C2=NOC(C(=O)Nc3ccc(C(C)=O)cc3)C2)cc(OC)c1OC (stereo not given)	-0.18	1.5	1.1	2	-12	1
COC(=O)Cc1c(C)nc2nc(NCc3cccc([N+](=O)[O-])c3)[nH]n2c1=O	-0.89	.	1	8	4	0.9
Cn1c2c(c(=O)n(C)c1=O)C(C(F)(F)F)(C(F)(F)F)N=C(c1ccccc1Cl)N2	-1.7	.	1	73*	1	0.3
Nc1nc(NC(=O)Cc2ccccc2)nn1-c1ccccc1	0.95	.	0.7	11	28	0.9
CCc1ccc(NC(=O)CC2C(=O)N(c3cccc(C)c3)C(=O)N2C2CC2)cc1 (stereo not given)	-0.58	.	.	.	.	.
Cn1c(CNc2nc3ccccc3n2C)nc2ccccc21	0.73	-0.3	0.3	21	70*	0.8
CCOC(=O)Cn1nc(C)n(-c2ccc(C)cc2)c1=O	0.48	.	1.1	-2	-7	1
Cn1c(=O)c(-c2ccccc2)nn2c3ccccc3nc12	-0.52	2	0.4	74*	62*	0.3
O=C(CCn1c(=O)c2sccc2n(Cc2cc(=O)n3ccccc3n2)c1=O)NCc1ccco1	-0.28	-0.1	1.1	20	-9	0.8
COc1ccc2c(CC(=O)N(C)CC3COc4ccccc4O3)coc2c1 (stereo not given)	0.028	0.051	0	88*	99*	0.1
CCCc1n[nH]c2c1/C(=N/O)CC(c1ccccc1)C2 (stereo not given)	-0.062	-0.061	0.2	35	77*	0.6
O=C(Oc1cccc(Oc2ccccc2)c1)N1CCOCC1	1.7	-0.036	0.4	0	63*	1
COc1ccc(-c2cc(NCCc3ccncc3)n3ncnc3n2)cc1	-0.0035	.	0.5	70*	49	0.3
